Screening results as filed in PubChem.
Nrf2 block – Nrf2 qHTS screen for inhibitors; A549 ARE-Fluc reporter, luciferase luminescence, 18-24 h; Potency, µM (top dose mostly 46 µM), without a hit: at the top dose activity change, negative = inhibition, hits mostly inhibitors; 360,000 tested, 2.1% active; note: potency is the fitted concentration of half-maximal effect; % is set by controls: 0 for no effect and ±100 for the full control effect; nearly all actives have a fitted effect of over 60% in size
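Reporter: ARE-Fluc in A549. Exposure: 18-24 h, 37 °C, 5% CO2, 5% FBS OPTI-MEM. Readouts: fluorescent cytotoxicity (CellTiter-Fluor), then luminescent Nrf2 signal after BugLite.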
ClpP mod – qHTS Assay for Activators of ClpP | ATP-dependent Clp protease proteolytic subunit (Bacillus subtilis (strain 168)), P80244 | purified B. subtilis ClpP, FRET peptide cleavage, 20 min | Potency, µM (top dose mostly 57.5 µM), inactives show top-dose activity change, negative = active | 340,000 tested, 1.9% active | AID 651965, 2013; active = well fitted falling curve with a large enough effect; inconclusive = small, poorly fitted or top-dose-only effect; inactive = no such curve, though single readings can be large or run the other way; note: potency is the fitted concentration of half-maximal effect; the source files actives as falling curves though it sought activators and does not explain the sign; nearly all actives have a fitted effect of over 65% in size
Target sequence (P80244 whole entry, looked up): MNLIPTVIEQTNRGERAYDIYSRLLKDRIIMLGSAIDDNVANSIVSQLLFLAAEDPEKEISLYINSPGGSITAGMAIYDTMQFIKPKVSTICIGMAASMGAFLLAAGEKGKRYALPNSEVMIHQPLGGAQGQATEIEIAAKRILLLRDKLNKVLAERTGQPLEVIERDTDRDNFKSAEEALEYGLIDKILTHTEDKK
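Purified B. subtilis ClpP, 10 microg/mL final in Tris/HCl pH8 with KCl, BSA, glycerol and Tween-20, cleaved an Abz/nitrotyrosine-quenched decapeptide. Fluorescence (ex 320, em 430) was read at 0 and 20 min at room temperature. Delta was normalized to 5.8 microM ADEP and DMSO/no-enzyme controls.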
Nrf2 activator – qHTS of Nrf2 Activators | AREc32 ARE-luciferase reporter (MCF7-derived line), luminescence, 24 h | Potency, µM (top dose mostly 46.1 µM), for the others: at the highest dose activation, actives largely listed as activators | 410,000 tested, 0.31% active | AID 624171, 2012; note: potency is the fitted concentration of half-maximal effect; % of control where 0% means no effect; nearly all actives have a fitted effect of over 65% in size
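Each well held 1000 AREc32 cells, which were incubated with compound for 24 hr at 37 deg C after overnight attachment, and ARE reporter activity was quantified by firefly luciferase luminescence.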
miR-21 reporter – qHTS Assay for Modulators of miRNAs and/orActivators of miR-21 | HeLa miR-21 FLuc reporter, luciferase, 48 h | Potency, µM (top dose mostly 38.3 µM), for the others: at the highest dose activity change, positive = activation, hits mostly activators | 340,000 tested, under 10 active | AID 2288, 2010;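 note: % of control where 0% means no effect; miR-21 action dims this reporter so a rising signal means less miR-21 action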
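Luminescence from a firefly luciferase reporter carrying a miR-21 binding site downstream, stably expressed under a CMV promoter in HeLa cells that make miR-21 endogenously, reports miRNA modulation after 48 h compound exposure up to approximately 40uM final.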
A549 tox-1 – Nrf2 qHTS screen for inhibitors: counterscreen for cytotoxicity. A549 ARE-Fluc cells, CellTiter-Fluor viability, 18-24 h. Potency, µM (doses to about 46 µM), without a hit: at the highest dose activity change, negative = cytotoxicity, actives largely listed as inhibitors. 390,000 tested, 0.16% active. AID 504648, 2011; note: potency is the fitted concentration of half-maximal effect; % is set by controls: 0 for no effect and ±100 for the full control effect
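Cytotoxicity counterscreen: CellTiter-Fluor fluorescence was measured in A549 ARE_Fluc cells after 18-24 h of compound exposure in a concentration series. The subsequent BugLite luminescent read reports ARE-luciferase activity.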
TCR act – Activators of T cell receptors: qHTS campaign; primary human leukocytes, anti-CD3, IL-2 HTRF, 48 h; Potency, µM (series often up to 9.22 µM), for inactives: top-dose activation of IL-2 secretion, most hits filed as activators; 330,000 tested, under 10 active; note: % of control where 0% means no effect
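Primary human leukocytes were stimulated with a-CD3 beads plus compounds for 48 hr without co-stimulation; secreted IL-2 was quantified by HTRF using a-IL-2-K (europium cryptate) and a-IL-2-d2, excited at 320nm with acceptor emission read at 665nm.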
FLuc counter 3 – Nrf2 qHTS screen for inhibitors: Purified Fluc Biochemical Counterscreen for Hit Validation | shares compounds with Nrf2 block | 1,400 tested, 4% active | Potency, µM (top dose mostly 57.5 µM), for inactives: at the top dose activity change, negative = inhibition, hits mostly inhibitors | purified firefly luciferase, luminescence inhibition; note: potency is the fitted concentration of half-maximal effect; % is set by controls: 0 for no effect and ±100 for the full control effect; nearly all actives have a fitted effect of over 65% in size
Target sequence (P08659 whole entry, looked up): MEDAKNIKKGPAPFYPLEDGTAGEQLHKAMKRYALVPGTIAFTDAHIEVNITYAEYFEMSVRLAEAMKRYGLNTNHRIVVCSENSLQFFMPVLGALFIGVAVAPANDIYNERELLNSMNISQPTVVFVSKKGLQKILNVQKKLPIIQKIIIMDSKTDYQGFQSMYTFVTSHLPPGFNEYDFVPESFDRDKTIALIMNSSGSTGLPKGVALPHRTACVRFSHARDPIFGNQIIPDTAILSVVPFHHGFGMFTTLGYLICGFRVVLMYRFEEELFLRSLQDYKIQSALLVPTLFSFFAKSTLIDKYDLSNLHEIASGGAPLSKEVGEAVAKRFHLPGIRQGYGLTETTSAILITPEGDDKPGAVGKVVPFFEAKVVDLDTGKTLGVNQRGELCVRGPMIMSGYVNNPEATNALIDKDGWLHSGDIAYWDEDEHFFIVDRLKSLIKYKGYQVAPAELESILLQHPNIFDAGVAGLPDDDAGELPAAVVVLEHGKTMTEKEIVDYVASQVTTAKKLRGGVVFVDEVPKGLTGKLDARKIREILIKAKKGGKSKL
A549 tox-2 – Nrf2 qHTS screen for inhibitors: A549 ARE-Fluc Cytotoxicity Counterscreen for Hit Validation; 1,400 tested, 2% active; shares compounds with Nrf2 block; Potency, µM (series often up to 46.1 µM), inactives show at the top dose activity change, negative = cytotoxicity, hits mostly inhibitors; A549 ARE-Fluc cells, cytotoxicity counterscreen;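 note: potency is the fitted concentration of half-maximal effect; cells exposed to compounds for 18 to 24 hours; % is set by controls: 0 for no effect and ±100 for the full control effect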
ARE-Fluc inh – Nrf2 qHTS screen for inhibitors: Nrf2 A549 ARE-Fluc Confirmation Assay for Hit Validation. shares compounds with Nrf2 block. A549 ARE-firefly luciferase reporter, luminescence. Potency, µM (highest dose often 46.1 µM), without a hit: top-dose activity change, negative = inhibition, actives largely listed as inhibitors. 1,400 tested, 74% active. AID 720524, 2013; note: potency is the fitted concentration of half-maximal effect; % is set by controls: 0 for no effect and ±100 for the full control effect; nearly all actives have a fitted effect of over 65% in size
* = called active by the depositor; ? = inconclusive; / = not tested or not shown; [ ] = remark or other dose. Rows were chosen to be rich in hits. Some 3.7% of all compounds tested hit in one or more screens of this group. Unless noted, calls come from the whole dose curve; as a rule, active = well fitted curve in the direction sought with a large enough effect; inconclusive = small, poorly fitted or top-dose-only effect, or another doubt; inactive = no such curve, though single readings can be large; an effect the other way counts as inactive or inconclusive.

SMILES	Nrf2 block	ClpP mod	Nrf2 activator	miR-21 reporter	A549 tox-1	TCR act	FLuc counter 3	A549 tox-2	ARE-Fluc inh
Nc1ccc(Oc2ccccc2-c2ccccc2)cc1	9.2µM*	/	-2%	/	9%	0%	?	2%	8.2µM*
CC(Oc1ccc(Cl)cc1Cl)C(=O)Nc1ccc2oc(-c3ccncc3)nc2c1 (centres undefined)	4.6µM*	8.9µM*	0%	-6%	?	/	3%	-16%	8.2µM*
O=C(O)C1=C[C@H](c2csc3ccccc23)C[C@H](OCc2ccc(CO)cc2)O1	-11%	-2%	0%	-4%	-2%	0%	/	/	/
Cc1ccc2cc(C(c3nnnn3C3CCCC3)N3CCOCC3)c(=O)[nH]c2c1C (centres undefined)	21%	?	-1%	2%	0%	-6%	/	/	/
CC1C2(C)OC(=N)C(C#N)(C(C)O2)C1(C#N)C#N (centres undefined)	2%	/	4%	-3%	6%	1%	/	/	/
CC(=O)c1sc2c(c1OC(=O)c1ccc(Cl)cc1Cl)c(=O)n(-c1ccccc1)c(=S)n2-c1ccccc1	3.3µM*	1%	-1%	-8%	?	-10%	1%	?	/
S=C(NCCCNc1ccc(Br)cn1)NCCCc1cnc[nH]1	-10%	/	/	/	0%	/	/	/	/
O=C(CNC(=O)C1CCCCC1)OC(C(=O)Nc1cc(C(F)(F)F)ccc1Cl)c1ccccc1 (centres undefined)	-11%	/	/	/	4%	/	/	/	/
Cc1ccccc1C(=O)N1CCN(c2ccc(NC(=O)c3ccc4c(c3)OCO4)cc2)CC1	9.2µM*	/	0%	?	-12%	2%	-12%	-4%	7.3µM*
CCOc1ccc(S(=O)(=O)NCc2ccncc2)cc1NC(=O)c1ccccc1	0.46µM*	1%	0%	/	-13%	-1%	4%	0%	3.7µM*
COc1ccc(-c2nc(CSCC(=O)N3CCN(c4ccccc4F)CC3)c(C)o2)cc1	5.8µM*	?	-1%	?	?	/	-22%	-16%	9.2µM*
COCC1CCN(C(=O)c2cc(COc3ccc4ncccc4c3)on2)CC1	3.7µM*	/	-1%	9%	-27%	-1%	-12%	-5%	7.3µM*
O=C(Cc1ccc(OCCCc2ccccc2)cc1)NO	/	0%	/	/	/	/	/	/	/
O=C(Nc1nc(OCCN2CCCC2=O)cnc1/C=C\c1ccccc1)c1cc2ccccc2s1	/	-30%	1%	/	/	/	/	/	/
O=C1OCCN1N1CCOC1=O	4%	/	-1%	/	0%	-5%	/	/	/
Cc1cc(C)c2oc(-c3ccc(NC(=O)c4cc(Br)ccc4Cl)cc3)nc2c1	5.8µM*	20µM*	3%	-6%	1%	/	-13%	-1%	7.3µM*
Cn1c(=O)n(C)c2cc([N+](=O)[O-])c(N3CCN(S(=O)(=O)c4ccc(C(C)(C)C)cc4)CC3)cc21	?	1%	0%	-1%	11%	/	/	/	/
Cc1ccc(S(=O)(=O)NCc2ccccn2)c(C)c1C	-3%	-2%	0%	-1%	0%	-2%	/	/	/
CCCCC(=O)O[C@]1(C(=O)CO)CC[C@H]2[C@@H]3CCC4=CC(=O)CC[C@]4(C)[C@H]3[C@@H](O)C[C@@]21C	0.016µM*	1%	0%	-35%	-8%	2%	-1%	-14%	0.013µM*
Cc1cc(C)c(CN2CCN(C(=O)Cn3cnc4c(NCc5ccccc5)ncnc43)CC2)c(C)c1	3.7µM*	1%	1%	/	-8%	-7%[46.1 µM]	1%	?	0.65µM*
COc1cccc(C(=O)NC2CC3CCCC(C2)N3CC(=O)Nc2ccccc2C(F)(F)F)c1 (centres undefined)	?	/	2%	?	2%	-10%	/	/	/
CCCC(=O)NC(NC(=S)Nc1ccc(N=Nc2ccccc2)cc1)C(Cl)(Cl)Cl (centres undefined)	8.2µM*	-1%	-1%	29%	?	-3%[46.1 µM]	-21%	?	7.3µM*
CCOC(=O)c1cccc(NC(=O)CC(c2cc(OC)c(OC)c(OC)c2)N2Cc3ccccc3C2=O)c1 (centres undefined)	19%	-3%	1%	-1%	14%	/	/	/	/
COc1ccc(CC(=O)Nc2cc(S(=O)(=O)N3CCCCC3)ccc2C)cc1OC	4.1µM*	/	2%	21%	?	4%	1%	-6%	7.3µM*
O=NN(CCc1ccncc1)c1ccc(OCc2ccccc2)cc1	6.5µM*	/	4%	13%	-19%	2%	-28%	-3%	5.8µM*
SMILES	Nrf2 block	ClpP mod	Nrf2 activator	miR-21 reporter	A549 tox-1	TCR act	FLuc counter 3	A549 tox-2	ARE-Fluc inh
Cc1cc(C)c(S(=O)(=O)NCc2ccncc2)c(C)c1	?	2%	0%	17%	-17%	4%	0.11µM*	-2%	0.21µM*
O=C(CNC(=O)c1cccs1)N/N=C/c1cccc(Cl)c1	-6%	1%	-1%	-15%	0%	0%	/	/	/
O=C(OCc1cn([C@H]2C[C@H](c3ccc(Cl)cc3)N(C(=O)c3cccs3)C[C@@H]2O)nn1)c1ccccc1	/	2%	3%	/	/	/	/	/	/
CCOC(=O)C1(C)CCN1C(=O)c1ccccc1C(F)(F)F (centres undefined)	/	2%	-1%[9.22 µM]	/	/	/	/	/	/
COc1ccc(CCC(=O)N(C)CC(=O)Nc2ccc(N3CCOCC3)cc2)cc1	?	/	0%	0%	2%	3%	/	/	/
C=CCOc1ccc(CN(C)C(=O)c2ccc(CNS(=O)(=O)c3ccc(C)c(C)c3)cc2)cc1	9.2µM*	0%	1%	/	?	-7%	0%	-25%	?
CCOc1ccc(S(=O)(=O)NCc2ccncc2)cc1NC(=O)c1ccccc1F	2.6µM*	0%	-1%	-1%	-12%	2%	1%	2%	?
O=C(Nc1ccc(Cl)cc1)c1ccc(CN2CCc3ccccc3C2)cc1	?	1%	5%	-10%	-9%	-5%	/	/	/
OCCN(CCO)c1ccc(/C=C/c2ccnc3ccccc23)cc1	/	-13%	/	/	/	/	/	/	/
